Screening results from PubChem.
Luciferase inh – qHTS Assay for Inhibitors of Firefly Luciferase; 72,000 compounds, 2.2% hits; Potency, µM (highest dose often 57.1 µM), for the others: top-dose activity change, negative = inhibition, actives largely listed as inhibitors; AID 411, 2009; purified firefly luciferase, luminescence, 8 min; note: nearly all actives have a fitted effect of over 40% in size
Target sequence (P08659 whole entry, looked up): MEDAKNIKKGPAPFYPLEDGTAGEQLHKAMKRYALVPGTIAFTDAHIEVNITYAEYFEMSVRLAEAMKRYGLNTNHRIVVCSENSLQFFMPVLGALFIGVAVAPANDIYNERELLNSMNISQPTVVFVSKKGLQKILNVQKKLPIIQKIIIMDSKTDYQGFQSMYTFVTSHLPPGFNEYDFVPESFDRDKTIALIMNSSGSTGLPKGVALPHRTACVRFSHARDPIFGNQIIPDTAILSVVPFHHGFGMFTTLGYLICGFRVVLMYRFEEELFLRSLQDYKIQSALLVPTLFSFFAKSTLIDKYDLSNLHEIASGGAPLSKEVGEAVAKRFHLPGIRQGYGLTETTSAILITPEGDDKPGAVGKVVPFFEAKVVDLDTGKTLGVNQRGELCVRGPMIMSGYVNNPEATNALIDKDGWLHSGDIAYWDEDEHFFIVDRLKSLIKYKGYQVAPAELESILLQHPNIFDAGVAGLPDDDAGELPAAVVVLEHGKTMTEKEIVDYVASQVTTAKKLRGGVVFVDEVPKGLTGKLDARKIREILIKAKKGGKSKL
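Here, luciferase activity is measured as luminescence following an 8 min room-temperature reaction at 10 uM ATP, pH 7.2. Every library sample is titrated.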
p53ts 32C tox – qHTS Screen for Compounds that Selectively Target Cancer Cells with p53 Mutations: Cytotoxicity of p53ts Cells at the Permissive Temperature; Potency, µM (doses to about 46.1 µM), inactives show at the highest dose activity change, negative = cytotoxicity, actives largely listed as cytotoxic; AID 924, 2007; H1299-p53A138V at 32C, ATP luminescence viability, 24 h; 130,000 compounds, 0.93% hits;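 note: 0% = DMSO and -100% = full killing by reference compound; nearly all actives have a fitted effect of over 55% in size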
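ATP-content luminescence (ATPlite) read-out after 24 h compound exposure at 32C in H1299-p53A138V cells (600/well). Tested up to 46 uM. Normalized to DMSO (0%) and 100 uM tamoxifen (100% killing); Hill-fit AC50.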
p53ts 39C kill – qHTS Screen for Compounds that Selectively Target Cancer Cells with p53 Mutations: Cytotoxicity of p53ts Cells at the Nonpermissive Temperature | H1299-p53A138V viability at 39C, ATP luminescence, 24 h | Potency, µM (series often up to 46.1 µM), for the others: at the top dose activity change, negative = cell killing, most hits filed as cytotoxic | 130,000 compounds, 1.5% hits | AID 902, 2007; note: nearly all actives have a fitted effect of over 55% in size
Starred values were filed as active, the others as inactive; u = inconclusive; x = no result shown; ! = not active in a repeat; [ ] = dose if it differs, or a comment. Only some compounds are listed: those with a hit (about 2.5% of all), similar ones and a draw of the others. Calls come from the whole dose curve; as a rule, active = well fitted curve in the direction sought with a large enough effect; inconclusive = small, poorly fitted or top-dose-only effect, or another doubt; inactive = no such curve, though single readings can be large; an effect the other way counts as inactive or inconclusive. Unless noted, % is set by controls: 0 for no effect and ±100 for the full control effect; potency is the fitted concentration of half-maximal effect.

SMILES	Luciferase inh	p53ts 32C tox	p53ts 39C kill
Cc1ccc(-n2ncc(C(=O)NCCN3CCCC3)c2C2CCN(C(=O)OC(C)(C)C)CC2)cc1	x	-10%	-17%
CCC(=O)Nc1cccc(NC(=O)COc2ccc(OC)cc2)c1	20µM*	-25%	-10%
N=c1n(CCO)c2ccccc2n1Cc1ccccc1Cl	2%	1%	14%
O=C(c1cc2ccccc2oc1=O)N1CCN(c2ccc(F)cc2)CC1	x	-7%	14%
CCc1c(C)c2ccc(O)c(CN3CCN(c4ccc(OC)cc4)CC3)c2oc1=O	x	u	7.9µM*
COc1cc2c(cc1NC(=O)CSCC(=O)O)oc1ccccc12	-7%	-13%	-19%
COc1ccc(OCC(O)CN2CCCCC2)cc1 (stereo not drawn)	1%	-9%	5%
CCCC(=O)Nc1nc2ccc(OC)cc2s1	13µM*	-30%	-22%
Cc1nnc(SCC(=O)Nc2nccs2)s1	3%	3%	-7%
CC(=O)Nc1ccc(C(=O)Nc2ccc3c(c2)OCO3)cc1	-15%	-5%	-10%
CCc1ccc(NC(=O)Cn2cc(S(=O)(=O)c3ccc(F)cc3)c(=O)c3cc(OC)ccc32)cc1	x	u	13µM*
COc1ccc(OC)c(S(=O)(=O)n2ccnc2)c1	3%	4%	6%
O=C(Nc1ccc(C(F)(F)F)cc1)C(Cc1ccccc1)n1cccc1 (stereo not drawn)	x	-10%	20µM*
Cc1ccc(C)c(N2CCN(C(=O)Cn3nc(Cc4cccnc4)c4ccccc4c3=O)CC2)c1	x	13%	13%
COc1ccc(-c2noc(Cn3c(=O)c4ccccc4n(CC(=O)Nc4cccc(C(F)(F)F)c4)c3=O)n2)cc1	x	-3%	31%
Cc1ccc(S(=O)(=O)N[C@H]2COC(=O)C/C=C\[C@@H](C)COC(=O)C/C=C\[C@@H]2C)cc1	-1%[11.4 µM]	0%[9.22 µM]	3%[9.22 µM]
COc1ccc(N2CCN(C(=O)Cn3cnc4sc(C)c(S(=O)(=O)N5CCC(C)CC5)c4c3=O)CC2)cc1	x	9%	9%
COc1cc(NS(=O)(=O)c2cc(Br)cc3c2N(C(=O)C2CC2)CC3)cc(OC)c1	x	10µM*	13µM*
CC(=O)OC1CC(OC(C)=O)[C@]2(C)C(CC(OC(C)=O)[C@]3(C)C2CC[C@@]2(C)C(c4ccoc4)OC(=O)C4O[C@]432)C1(C)C (stereo partly drawn)	x	16%	-1%
CCCCN1C(=O)c2[nH]nc(-c3ccccc3O)c2C1c1ccc(OCc2ccccc2)cc1 (stereo not drawn)	x	24%	13µM*
CCCCN(CCCC)c1ncnc2c1cnn2-c1cccc(C)c1	x	8%	-4%
Cc1ccc(N2C(=O)C3C(C2=O)C2C=CC3C23CC3)cc1 (stereo not drawn)	13µM*	u	u
FC(F)(F)c1cc(CN2CCCC3(CCNCC3)C2)cc(C(F)(F)F)c1	1%[11.4 µM]	-11%	u
COc1cc(/C=N/O)ccc1OCc1ccc(C(=O)O)cc1	0.32µM*	8.9µM*	8.9µM*
COc1ccc(-c2nsc3c(N4CCCC4)ncnc23)cc1	0.79µM*	u	u
SMILES	Luciferase inh	p53ts 32C tox	p53ts 39C kill
Cc1c(C(=O)OC2CCCCC2)[nH]c2c1C(=O)CC(C)(C)C2	1%	-2%	4%
COc1ccc(C2=NOC(CN3C(=O)c4ccccc4S3(=O)=O)C2)cc1 (stereo not drawn)	16µM*	u	32%
O=C(OCc1nc2ccccc2s1)C1CCN(S(=O)(=O)c2cccs2)CC1	32µM*	0%	-5%
N#Cc1c(-n2ncnc2-c2ccc(F)cc2)sc2c1CCCCC2	x	13µM*	13µM*
c1ccsc1	x	2%[1.84 µM]	5%
CC(C)(C)OC(=O)[C@H]([C@@H]1N[C@@H](C(=O)O)C(C)(C)S1)N1C(=O)c2ccccc2C1=O	3%[11.4 µM]	6%[9.22 µM]	9%[9.22 µM]
CC(=O)[C@H](C(=N)C#N)C(=O)Nc1ccccc1	0%[11.4 µM]	2%[9.22 µM]	-5%[9.22 µM]
COc1ccc(-c2cnnc(CCCn3ccnc3-c3ccccc3)n2)cc1	4%[11.4 µM]	-5%[9.22 µM]	-5%[9.22 µM]
O=C(c1ccncc1)N1CCC[C@@]2(CCN(c3cccc(-c4ccccc4)c3)C2)C1	0%[11.4 µM]	-3%	-3%
C=CCC(O)CC1C2C(CC(O)CC=C)C3C1C3C2OC(C)(C)C (stereo not drawn)	x	6%[9.22 µM]	-4%[9.22 µM]
O=C1c2ccncc2C(=O)N1CO	-1%	-2%	9%
COc1ccc(N2CCN(S(=O)(=O)c3ccc4oc(=O)c5ncn(C)c5c4c3)CC2)cc1	x	8%	-11%
Cc1ccc(-n2nc(-c3ccc(N)cc3)cc2N)cc1	-1%	-6%	-14%
CN1CCc2cccc3c2[C@@H]1Cc1ccc(O)c(O)c1-3	-4%[11.4 µM]	32µM*!	10µM*!
Cc1c(/C=C/C(=O)c2cccs2)cnn1C	x	-9%	-10%
C[C@H]1[C@H](C)CC[C@@]2(C(=O)O)CC[C@]3(C)C(=CC[C@H]4[C@@]5(C)C[C@@H](O)[C@H](O)[C@@](C)(CO)[C@@H]5CC[C@@]43C)[C@@H]12	-4%[11.4 µM]	x	x
Cc1cc(=O)n2[nH]c(-c3ccccc3)cc2n1	-18%	-21%	-22%
Cc1nn(C)c2c1c(C(F)(F)F)cc(=O)n2CC(=O)N1CCC(C)CC1	x	1%	-20%
NC(CSS(=O)(=O)O)=N[C@@H]1C[C@H]2CC[C@@H]1C2	4%[11.4 µM]	3%[9.22 µM]	11%[9.22 µM]
COc1cccc(-c2cn3nc4c(nc3n2)CCCC4)c1	3.2µM*	5µM*	5µM*
CC(C)Cc1nn2cc(-c3cccc(Br)c3)nc2s1	x	13µM*	10µM*
CCC(Sc1nc2ncccc2o1)C(=O)Nc1cccc(C)c1 (stereo not drawn)	x	-10%	-15%
COc1ccc(C)cc1NC(=O)Nc1nnc(N2CCCCC2)s1	x	5%	5%
CCOC(=O)[C@]1(C(NC(=O)OC)c2ccccc2)CCCC1=O (stereo partly drawn)	x	1%[9.22 µM]	2%[9.22 µM]
N#Cc1c(-n2ncnc2-c2cccc(Br)c2)sc2c1CCCCC2	x	2%	-24%
SMILES	Luciferase inh	p53ts 32C tox	p53ts 39C kill
COc1cccc(-c2nnc(-c3ccc(C)o3)o2)c1	x	13µM*	11µM*
O=C(Nc1ccc2c(c1)OCO2)c1cccc(S(=O)(=O)N2CCCC2)c1	-23%	1%	-3%
CC(C)c1ccc(/C(C(=O)O)=C(\O)C(=O)O)cc1	-5%[11.4 µM]	-20%[9.22 µM]	-20%[9.22 µM]
CCOc1ccc(CCNC(=O)c2ccc(Cn3c(=O)c4cccn4c4cccnc43)cc2)cc1	x	-14%	u
Cc1cccc(-c2ccc(C=Nc3c(C)n(C)n(-c4ccccc4)c3=O)o2)c1	-28%	-1%	-2%
CC[C@@H](c1ccccc1)n1c(=O)n2n(c1=O)[C@H]1[C@H](O)[C@H]3O[C@@H]3/C(=N/OC/C=C(\C)CCC=C(C)C)[C@@H]1CC2	0%[11.4 µM]	0%[9.22 µM]	-12%[9.22 µM]
Cc1cc(C)c(NC(=O)C2CCCN(C(=O)c3cnn(-c4ccccc4)c3-n3cccc3)C2)c(C)c1 (stereo not drawn)	x	10%	15%
